We go through 19 molecules from PubChem BioAssay AID720706 (Broad Institute, 2013).

The structures appear in SMILES notation. Among all 350,000 compounds or so, about 5,500 (1.6%) were called active.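 How the source made its calls: active means significant combined selectivity score with lowered wild-type GFP, culture density cut under 30%, mutant RFP and density less affected; inactive means any of these conditions unmet.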 The entries come from a sample that favours actives as a whole.

This assay in a line: GFP drop in mixed WT/humanized-ribosome E. coli culture – GFP/RFP fluorescence, OD600, single point, bacterial rRNA inhibitor project, primary screen (AID 720706). The conditions noted are these: E. coli WT GFP vs humanized-ribosome RFP mutants, 24 h; GFP signal change (wild-type ribosome): stronger effect = lower value, DMSO median 0, no signal -100; OD600 change: measured here: OD600 growth, DMSO median 0, no signal -100; RFP signal change: measured here: RFP humanized mutant strains, DMSO median 0, no signal -100, concentration not given here.
For the molecule `CC(C)NC(=O)N(C)C[C@H]1Oc2cc(-c3cncnc3)ccc2S(=O)(=O)N([C@@H](C)CO)C[C@H]1C`, the GFP signal change (wild-type ribosome) is 3.27% (inactive), the OD600 change came out at 3.02% and the RFP signal change was -2.21%.

As to `COc1ccc(OC)c(/C(C)=N\NC(=O)c2cc3cc(Cl)ccc3n2C)c1`, the GFP signal change (wild-type ribosome) was -24% (active), the OD600 change was -9.4% and the RFP signal change was -0.802%.

`CCCS(=O)(=O)N1CCC(CCOc2ccccc2)(C(=O)OCC)CC1`: the GFP signal change (wild-type ribosome) is -17.9% (inactive), the OD600 change was -32.1% and the RFP signal change is -4.54%.

Regarding `Cc1ccccc1CN1C(=O)CSCC1(C)C(=O)Nc1c(C)cccc1C` (configuration not stated), the GFP signal change (wild-type ribosome) was -3.76% (inactive), the OD600 change was 8.15% and the RFP signal change came to 2.11%.

For the molecule `C[C@@H]1CN(C)C(=O)c2cc([N+](=O)[O-])ccc2O[C@@H]1CN(C)C(=O)OC(C)(C)C`, the GFP signal change (wild-type ribosome) was -2.71% (inactive), the OD600 change came out at 7.21% and the RFP signal change is -0.0835%.

As for `CO[C@H]1CN(C)C(=O)c2cc(NC(=O)C3CCCC3)ccc2OC[C@@H](C)N(C(=O)CC2CC2)C[C@@H]1C`, the GFP signal change (wild-type ribosome) is -2.32% (inactive), the OD600 change came out at -1.4% and the RFP signal change turned out to be -2.08%.

For `COc1cccc(CN(C)C[C@H]2OCc3ccccc3-c3c(n(C)c4ccccc34)C(=O)N([C@@H](C)CO)C[C@@H]2C)c1`, the GFP signal change (wild-type ribosome) was -21.2% (inactive), the OD600 change came out at -41.4% and the RFP signal change stood at 18.9%.

`CN1c2ccc(Br)cc2[C@@H]2[C@@H](CCN2C(=O)C2CCCC2)[C@H]1CO`: the GFP signal change (wild-type ribosome) is -37% (inactive), the OD600 change turned out to be -68.3% and the RFP signal change was 0.745%.

In the case of `O=C(NCCc1c[nH]c2ccccc12)C1CCN(Cc2ccc(Br)cc2)CC1`, the GFP signal change (wild-type ribosome) is -52.8% (inactive), the OD600 change is -78.6% and the RFP signal change worked out at -12.4%.

`Cc1cccc(CN2CCN(C3CN(Cc4cn(Cc5ccccc5F)nn4)S(=O)(=O)C3)CC2)c1` (configuration not stated): the GFP signal change (wild-type ribosome) is 6% (inactive), the OD600 change stood at 11% and the RFP signal change was -3.05%.

For `Cc1ccc(N2C(=O)S/C(=C/c3cn(C)c4ccccc34)C2=O)cc1`, the GFP signal change (wild-type ribosome) was 5.23% (inactive), the OD600 change was found to be 9.33% and the RFP signal change stood at 6.02%.

Turning to `Fc1cccc(Cl)c1CSc1ccc(-c2ccco2)nn1`, the GFP signal change (wild-type ribosome) is -21.1% (active), the OD600 change was -7.59% and the RFP signal change is 0.773%.

For `COc1ccc(Br)cc1CN1CCN(C(=O)c2cccc(OC)c2OC)CC1`, the GFP signal change (wild-type ribosome) was -28.2% (active), the OD600 change was -11.8% and the RFP signal change is 1.29%.

As for `O=c1[nH]n2c(-c3ccccc3)nc(O)c2c2ccccc12`, the GFP signal change (wild-type ribosome) is -31.6% (active), the OD600 change was -7.74% and the RFP signal change is 0.585%.

In the case of `COc1cccc(-c2cn(CC[C@H]3CC[C@H](NC(=O)CN(C)C)[C@H](CO)O3)nn2)c1`, the GFP signal change (wild-type ribosome) is -0.8% (inactive), the OD600 change was determined as -2.58% and the RFP signal change worked out at -0.651%.

With `CCOc1ccccc1Nc1ccc(C(=O)O)cc1[N+](=O)[O-]`, the GFP signal change (wild-type ribosome) was 1.23% (inactive), the OD600 change was -10.5% and the RFP signal change turned out to be -0.853%.

As for `CN(CCOc1ccc(CC2SC(=O)NC2=O)cc1)c1ccccn1` (configuration not stated), the GFP signal change (wild-type ribosome) is -18.5% (active), the OD600 change is -19.1% and the RFP signal change is 5.83%.

For the molecule `O=C(Nc1ccc2c(c1)OCO2)C1CC1(Cl)Cl` (configuration not stated), the GFP signal change (wild-type ribosome) is -1.64% (inactive), the OD600 change came to 3.17% and the RFP signal change is -2.98%.

On to `CN(C)C(=O)c1cccc(-c2ccc([C@H]3[C@H](CO)N4C(=O)CN(C(=O)Cc5ccccc5)C[C@@H]34)cc2)c1`, for which the GFP signal change (wild-type ribosome) was 6.84% (inactive), the OD600 change was 11.5% and the RFP signal change was 5.77%.
